Hit rate of the full screen: of about 320,000 compounds, about 2,800 (0.88%) were called active. The entries come from a sample that favours actives as a whole. Unmarked numbers belong to inactive results.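 The calls were made as follows: active = inhibition above the mean inhibition of all tested compounds plus 3 SD, computed separately for each screening campaign (cut at about 15% in these data); inactive = the rest.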

This assay deals with Serine/threonine-protein phosphatase PP1-alpha catalytic subunit (Homo sapiens) (UniProt P62136). Briefly: PP1-alpha phosphatase inhibitors, primary screen, counter-screen for PP5 inhibitor project, biochemical, fluorescence, OMFP substrate, single point (AID 2235). Particulars: purified PP1alpha, at 6.7 µM, active compounds read high. On the technique in general: A counterscreen serves to expose hits that act by an unwanted route or on another target.
Serine/threonine-protein phosphatase PP1-alpha catalytic subunit (Homo sapiens), sequence (P62136 whole entry, looked up): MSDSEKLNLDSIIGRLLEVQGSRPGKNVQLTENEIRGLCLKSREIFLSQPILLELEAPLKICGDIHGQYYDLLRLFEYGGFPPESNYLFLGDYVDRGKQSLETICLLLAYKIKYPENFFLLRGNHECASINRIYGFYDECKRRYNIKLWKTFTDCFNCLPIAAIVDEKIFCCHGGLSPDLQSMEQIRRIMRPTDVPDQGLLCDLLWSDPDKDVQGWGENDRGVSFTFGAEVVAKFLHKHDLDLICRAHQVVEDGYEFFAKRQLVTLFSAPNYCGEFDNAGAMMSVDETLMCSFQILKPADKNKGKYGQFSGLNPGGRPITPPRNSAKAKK
Usually inhibition stands for the change of the read-out against control, counted positive when it falls. With `N#CC1=C(N)Oc2c(ccc3cccnc23)C1c1ccncc1` (centres undefined), the inhibition is -1.75%.

As for `Cn1c(=N)n(CC(O)c2ccccc2)c2ccccc21` (centres undefined), the inhibition was -1.18%.

Take `Clc1ccc2c(c1)C1=C(C(c3ccncc3)O2)C(c2ccc(Br)cc2)n2ncnc2N1` (centres undefined): the inhibition is 20.3% (active).

For the compound `COc1cc(S(=O)(=O)Nc2ncn[nH]2)ccc1Cl`, the inhibition is -0.04%.

Regarding `O=C(Nc1ccc(C(=O)O)cc1)/C(=C/c1ccc([N+](=O)[O-])cc1)NC(=O)c1ccccc1`, the inhibition was -0.04%.

As for `Cc1cc(C)c(-c2csc(NC(=O)CCCc3nc4ccccc4c(=O)[nH]3)n2)c(C)c1`, the inhibition was 1.77%.

`Cc1ccc(-c2nn(-c3ccccc3)cc2CN(Cc2ccccc2)C(=O)CCC(=O)O)o1`: the inhibition is -2.67%.

On to `COc1ccc(C)cc1-n1nnnc1SCc1nc2ccccc2c(=O)[nH]1`, for which the inhibition was 9.72%.

On to `Cc1c(Cl)c([N+](=O)[O-])nn1CC(=O)NCC1CCCO1` (centres undefined), for which the inhibition was -3.7%.

Consider `CCCc1ccc(OCC(=O)NNC(=S)NC(=O)c2ccco2)cc1`, for which the inhibition was 18.6% (active).

For the compound `O=C(CC1N=C2c3ccccc3N=C(SCc3ccccc3Cl)N2C1=O)NCc1ccco1` (centres undefined), the inhibition is 1.15%.

Take `O=C(N/N=C\C1CC=CCC1)c1ccc(Br)o1` (centres undefined): the inhibition is 2.42%.

Regarding `O=C(Nc1ccc(F)cc1)N1CCCC(c2nc3c(nnn3Cc3ccccc3Cl)c(=O)[nH]2)C1` (centres undefined), the inhibition was 4.93%.

As for `CC(C)Oc1ccc(CC(=O)NNC(=S)Nc2ccc(Br)cc2)cc1`, the inhibition is 6.13%.

`Cc1ccc(C)c2[nH]c(=O)c(CN(Cc3cccnc3)C(=S)NCc3ccco3)cc12`: the inhibition was 1.73%.

On to `CCC(C)N(C(=O)CSc1nnnn1-c1ccccc1OC)C1CCS(=O)(=O)C1` (centres undefined), for which the inhibition is -1.76%.

`O=S(=O)(NCCc1ccccn1)c1cc(Cl)cc(Cl)c1O`: the inhibition was -3.07%.

Take `CCc1ccc(CNC(=O)C2CC(=O)N(CCc3ccc(C)cc3)C2)cc1` (centres undefined): the inhibition was -3.41%.

Take `CSc1ccccc1NC(=O)c1cc(C2CC2)on1`: the inhibition was 0.1%.

Take `Cc1cc(C)nc(-n2nc(C)cc2NC(=O)c2ccc(F)cc2F)n1`: the inhibition was -0.61%.

In the case of `CC(C)(C)NC(=O)Cn1c(SCC(=O)Nc2nccs2)nc2ccccc21`, the inhibition was -0.87%.

Consider `Cc1cc2nc3c(=O)n(Cc4ccccc4)c(=O)[nH]c3nc2cc1N`, for which the inhibition was 2.81%.

With `COc1c(F)c(F)c(-c2csc(N)n2)c(F)c1F`, the inhibition was -1.76%.

Take `CCOc1ccc2sc(NS(=O)(=O)c3ccc(N)cc3)nc2c1`: the inhibition was 1.47%.

As for `Cc1cccc(COc2ccccc2/C=N/Nc2ccc([N+](=O)[O-])cc2)c1`, the inhibition is 6.78%.

`O=C1Nc2cc(C(=O)N3CCN(c4ccc(F)cc4)CC3)ccc2NC1CSCc1cccc(F)c1` (centres undefined): the inhibition was 14.3%.

Regarding `Clc1ccccc1CSc1nnc(-c2ccco2)c(-c2ccco2)n1`, the inhibition was 24.6% (active).

`COc1cccc(/C=N/NC(=O)c2[nH]nc3c2CCc2ccccc2-3)c1O`: the inhibition is 25% (active).

For `COC(=O)/C(C#N)=C/c1occc1C`, the inhibition is -1.37%.

As for `CCOC(=O)c1c(Cc2ccc(Cl)cc2)c[nH]c1C`, the inhibition is 0.15%.

`Cc1ccc(-c2nn(-c3ccccc3)cc2C(=O)NC2CCC(O)CC2)cc1` (centres undefined): the inhibition is -2.02%.

Regarding `COc1cc(C(C(=O)NC2CCCC2)N(Cc2ccccc2)C(=O)c2snc(C(N)=O)c2N)ccc1O` (centres undefined), the inhibition was -0.55%.

Consider `Cc1c(CC(=O)N2CCN(C(=O)C3COc4ccccc4O3)CC2)c(=O)oc2c(O)c(O)ccc12` (centres undefined), for which the inhibition was 3.96%.

Consider `CC(C)c1ccc(N(C(=O)c2ccco2)C(C(=O)NC2CCCC2)c2cccnc2)cc1` (centres undefined), for which the inhibition is 4.81%.

Regarding `O=C(Nc1nnc(-c2ccco2)o1)c1ccc(S(=O)(=O)N2CCOCC2)cc1`, the inhibition is 1.14%.

For the compound `Cc1ccc(-c2nn(-c3ccccc3)cc2/C=C/C(=O)Nc2cccc(S(N)(=O)=O)c2)cc1`, the inhibition is 2.13%.

Take `COCC(C)NC(=O)COc1nncc2ccccc12` (centres undefined): the inhibition is -1.71%.

Turning to `COc1cc(NC(=S)NNC(=O)CC(C)C)c(OC)cc1Cl`, the inhibition is -3.43%.

Consider `Cc1cc(Nc2cccc(F)c2)n2ncnc2n1`, for which the inhibition was -2.78%.

On to `C=CCOC(=O)C1=C[C@@H](c2ccc3c(c2)OCO3)C[C@@H](OCCCCO)O1`, for which the inhibition was 5.48%.

Consider `Cc1cc(N/N=C\c2ccc(Br)cc2)nc(-n2nc(C)cc2C)n1`, for which the inhibition is 21.7% (active).

As to `Cc1cc(C)c(S(=O)(=O)NCC(c2ccc3c(c2)OCO3)N2CCOCC2)c(C)c1` (centres undefined), the inhibition was -3.95%.

For `CSc1ncccc1C(=O)Nc1ccc2c(c1)OCO2`, the inhibition was -1.92%.

For `Cc1ccccc1-n1c(SCC(=O)Nc2cccc3ccccc23)nc(O)cc1=O`, the inhibition is 15.6% (active).

Consider `CC(=O)Nc1ccc(C(=O)Nc2nc(-c3cc(C)n(Cc4ccccc4)c3C)cs2)cc1`, for which the inhibition was 3.86%.

On to `COc1ccc(-c2nn(-c3ccccc3)cc2/C=C2/SC(=S)N(CCCC(=O)O)C2=O)c(C)c1`, for which the inhibition was 23.3% (active).

As to `CSc1ccc(/C=N\NC(=O)COc2ccc(Cl)cc2Br)cc1`, the inhibition is 45.6% (active).

For `COc1ccc(CCN2C(=O)c3[nH]nc(-c4ccccc4O)c3C2c2ccc(C)cc2)cc1OC` (centres undefined), the inhibition was 6.53%.

`COc1ccc(NC(=O)CN(C)C(=O)c2cc(C3CC3)nn2-c2ccccc2)cc1`: the inhibition was -0.28%.

Take `CCOc1cc(N2CCOCC2)c(OCC)cc1NC(=O)COc1cccc2cccnc12`: the inhibition was 2.8%.

As to `CCCCCCCC[n+]1cccc(C(=O)N2c3c(nc(N)[nH]c3=O)NC(C)C2C)c1` (centres undefined), the inhibition was -2.25%.

On to `CCn1c(SCC(=O)Nc2cc(C)ccc2C)nnc1-c1cnccn1`, for which the inhibition was 20.4% (active).

On to `CC(C)Cn1c(N)c(C(=O)COC(=O)C2CCCN2C(=O)c2cccs2)c(=O)n(C)c1=O` (centres undefined), for which the inhibition was 3.85%.

With `CN1OC(COC(=O)c2ccc(Cl)cc2)CC1c1ccccc1` (centres undefined), the inhibition was 1.23%.

For the compound `CC(=O)N1CCN(CC(C)(C)NS(=O)(=O)c2ccc(C)cc2)CC1`, the inhibition is -0.49%.

Turning to `c1ccc(C(c2ccccc2)N2CCN(Cc3nnnn3C3CCCCC3)CC2)cc1`, the inhibition was 1.36%.

Regarding `CON(C)S(=O)(=O)c1ccc2c(c1)NC(=O)C1CCCN21` (centres undefined), the inhibition was 5.21%.

In the case of `COc1ccccc1NC(=O)CSc1nc2sc3c(c2c(=O)n1-c1ccccc1)CCN(C)C3`, the inhibition is 21.4% (active).

`O=C(O)c1ccccc1C(=O)NC1=NN(c2ccccc2)CC1`: the inhibition is 2.04%.

Consider `Cc1ccc(N=C2NC(=O)/C(=C/C=C/c3ccco3)S2)cc1C`, for which the inhibition is 16.1% (active).

In the case of `Cc1c(NC(=O)CN2C(=O)C(=O)N(Cc3ccccc3)C2=O)c(=O)n(-c2ccccc2)n1C`, the inhibition was -2.42%.

Take `Cc1ccc(NC(=S)Nc2ncccc2C)c(C)c1`: the inhibition is -1.13%.

For the compound `O=C(Nc1nnc(CCOCCOCCc2nnc(NC(=O)c3ccco3)s2)s1)c1ccco1`, the inhibition was -2.12%.

`CCCCOc1ccc(-c2nnc(-c3ccco3)o2)cc1`: the inhibition was 3.14%.

Regarding `CCCc1nnc(NC(=O)CCC(=O)N2CCN(S(=O)(=O)c3ccc(OC)cc3)CC2)s1`, the inhibition is -4.44%.

Consider `C=CCN(CC=C)S(=O)(=O)c1ccc(C(=O)Nc2nc3c(s2)CCc2ccccc2-3)cc1`, for which the inhibition was 25.9% (active).

Consider `Cc1ccc(-c2cc(C(=O)N/N=C/C=C/c3ccco3)c3ccccc3n2)cc1C`, for which the inhibition was 20% (active).

With `Cc1nccc(-c2ccc(-n3c(C)ccc3C)cc2)n1`, the inhibition was -1.67%.

On to `C=CCn1c(=S)[nH]c2scc(-c3ccco3)c2c1=O`, for which the inhibition is 18.8% (active).

For the compound `O=C(OCC1O[C@@H](OC(=O)c2cc(O)c(O)c(O)c2)[C@@H](OC(=O)c2cc(O)c(O)c(O)c2)[C@@H](OC(=O)c2cc(O)c(O)c(O)c2)[C@@H]1OC(=O)c1cc(O)c(O)c(O)c1)c1cc(O)c(O)c(O)c1` (some centres undefined), the inhibition is 82.4% (active).

`O=C(NNC(=O)c1cc2c(s1)CCCC2)c1ccccc1`: the inhibition was -3.37%.

On to `CC(=O)Oc1ccccc1C1=NN(C(C)=O)C(c2ccccc2)C1` (centres undefined), for which the inhibition was -2.36%.

Regarding `CCOC(=O)c1ccc[n+](CC(=O)Nc2ccccc2OC(F)F)c1`, the inhibition is -3.16%.

For `COc1ccc(CCNC(=O)C2CC3Cn4c(nc5cc(C)c(C)cc54)C3N2C)cc1` (centres undefined), the inhibition was -2.39%.

`O=C(c1ccco1)N1CCN(C(=S)Nc2cc(F)cc(F)c2)CC1`: the inhibition was -1.12%.

With `C=CCNC(=O)CC12CC3CC(C1)CC(CC(=O)NCC=C)(C3)C2`, the inhibition was -3.18%.

On to `OCCCN1c2ccccc2Nc2nnc(-c3ccccc3)cc21`, for which the inhibition was 21.4% (active).

For the compound `COCCCn1c(-c2cccs2)nc2nc3ccccc3nc21`, the inhibition is -1.53%.

`CCCCNCc1ccc(SC)cc1`: the inhibition is -2.43%.

In the case of `CCN(CC(=O)Nc1cc(Cl)ccc1C)C(=O)CN1C(=O)NC2(CCCC2)C1=O`, the inhibition was 0.75%.

For the compound `Fc1cccc(Cl)c1COc1ccc(-c2nnco2)cc1`, the inhibition was 0.3%.

Take `Cc1cc(C)cc(NC(=O)NCc2ccccn2)c1`: the inhibition was -2.05%.

With `Cc1ccc(NC(=O)CSc2nnc(-c3cnccn3)n2Cc2ccco2)cc1C`, the inhibition was 1.95%.

For `COCCNC(=O)Nc1ccc2nc(-c3ccco3)c(-c3ccco3)nc2c1`, the inhibition is 22.8% (active).

Turning to `COc1ccc(C2C(C(C)=O)=C(O)C(=O)N2Cc2cccnc2)cc1` (centres undefined), the inhibition was -4.55%.

On to `COC(=O)CC(=O)N1CCN(c2ccc(Cl)c(Cl)c2)CC1`, for which the inhibition was -1.17%.

In the case of `COc1ccc(N2C(=O)C(CC(=O)Nc3ccccc3)N(Cc3ccc(OC)c(OC)c3)C2=O)cc1` (centres undefined), the inhibition is -2.83%.

For the compound `O=C(Nc1ccc(S(=O)(=O)Nc2nccs2)cc1)c1cc(=O)[nH]c2ccccc12`, the inhibition was 0.73%.

Regarding `COc1cccc(NC(=O)C/C(C)=N/NC(=O)C2CCCCC2)c1`, the inhibition is 4.45%.

The values above are taken from PubChem BioAssay AID2235 (The Scripps Research Institute Molecular Screening Center, 2010).
